Source: PubChem BioAssay (National Center for Advancing Translational Sciences (NCATS))
In the library only some 18% were active in any assay of this set; here they are far more common.
IL1B secr inh: blocks inflammasome-driven IL-1 beta release. THP-1 LPS/ATP IL-1B secretion, AlphaLISA, 16 h; stronger effect = lower value. activity change, % at 57.5 µM. hit rate 4.7% among 360,000; in the data active means activity change below about -50%; inconclusive means mostly about -30% to -49%
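Secreted IL-1B measured by AlphaLISA bead assay after 16 h compound exposure of THP-1 cells; compounds (final up to 57.5 uM) added 1 h before LPS (250 ng/mL) and ATP (1.25 mM) stimulation; lower signal means less secretion.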
LDHA inh: inhibitors of human lactate dehydrogenase A | P00338 | purified LDHA, NADH/diaphorase-resazurin fluorescence; stronger effect = lower value | activity change, % (values are at about 110 or 230 µM) | hit rate 0.15% among 480,000 | AID 1347041; in the data active means activity change below about -30%; inconclusive means mostly about -25% to -30%;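 further: plate controls were DMSO wells for no effect and wells without enzyme for full effect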
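LDH5 2 nM; NADH 0.06 mM, pyruvate 0.2 mM; 200 mM Tris pH 7.4, EDTA, Tween-20; 5 min RT. Detection: diaphorase 0.133 mg/mL + resazurin 37 µM, fluorescence ex540/em590 at 0 and 20 min; normalized to enzyme-free and DMSO wells.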
RORgamma inh: blocks mouse ROR gamma transcriptional activity; hit rate 5.4% among 310,000; P51450; Drosophila S2 Gal4-RORgamma UAS-luciferase reporter, 20 h; AID 2551; Potency, µM (top dose mostly 53.6 µM), for inactives: at the top dose activity change, negative = inhibition, usual class: inhibitors; further: potency means the concentration at half of the fitted maximal effect; nearly all actives have a fitted effect of over 60% in size
Target sequence (P51450 whole entry, looked up, the tested form may be a part): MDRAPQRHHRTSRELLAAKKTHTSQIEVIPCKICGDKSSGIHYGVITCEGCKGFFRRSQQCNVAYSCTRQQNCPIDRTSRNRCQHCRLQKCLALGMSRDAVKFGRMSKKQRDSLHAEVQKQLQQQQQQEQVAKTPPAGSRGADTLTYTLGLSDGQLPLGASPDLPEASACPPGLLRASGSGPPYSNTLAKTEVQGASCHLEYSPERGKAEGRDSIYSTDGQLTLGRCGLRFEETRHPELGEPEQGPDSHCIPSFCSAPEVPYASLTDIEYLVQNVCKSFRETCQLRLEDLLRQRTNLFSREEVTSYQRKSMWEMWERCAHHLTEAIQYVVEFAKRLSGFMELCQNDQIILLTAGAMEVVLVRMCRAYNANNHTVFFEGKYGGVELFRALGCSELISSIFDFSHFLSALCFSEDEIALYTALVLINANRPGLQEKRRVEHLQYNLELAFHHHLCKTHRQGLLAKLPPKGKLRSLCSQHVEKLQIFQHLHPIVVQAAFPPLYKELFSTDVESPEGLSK
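Compounds are pin-transferred onto Drosophila Schneider cells expressing a copper-inducible Gal4–ROR gamma transactivation domain fusion. After 1 hr, copper sulfate is added to 700 uM final; luciferase is read 20 hr later.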
VP16 counter: Gal4-VP16 reporter inhibition counter-screen | hit rate 3.5% among 310,000 | Potency, µM (series often up to 53.6 µM), inactives show at the highest dose activity, negative = inhibition, usual class: inhibitors | AID 2546 | Drosophila S2 Gal4-VP16 UAS-luciferase, luminescence, 20 h;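 further: Gal4-VP16 expression switched on by copper sulfate through the metallothionein promoter; potency means the concentration at half of the fitted maximal effect; nearly all actives have a fitted effect of over 50% in size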
DT40 TDP1 no CPT: qHTS for Inhibitors of human tyrosyl-DNA phosphodiesterase 1 (TDP1): qHTS in cells in absence of CPT | DT40 Tdp1-/- hTDP1 cells, no CPT, ATP luminescence, 48 h | hit rate 15% among 420,000 | Potency, µM (series often up to 46.2 µM), for the others: at the top dose activity change, negative = growth inhibition, most hits filed as inhibitors; further: potency means the concentration at half of the fitted maximal effect; nearly all actives have a fitted effect of over 55% in size
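A cellular qHTS used chicken DT40 cells lacking endogenous Tdp1 but carrying stably transfected human TDP1. Compounds were applied without camptothecin, and cell growth kinetics were judged by ATP-dependent luminescence after ≥48 hr.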
TDP1 cell CPT: growth inhibition of DT40 Tdp1-/-;hTDP1 cells with camptothecin (screen for TDP1 inhibitors); chicken DT40 Tdp1-/-;hTDP1 cells + 20 nM CPT, ATP luminescence, 48 h; Potency, µM (series often up to 46.2 µM), without a hit: at the highest dose activity change, negative = growth inhibition, hits mostly inhibitors; hit rate 12% among 420,000; AID 686979; further: potency means the concentration at half of the fitted maximal effect; nearly all actives have a fitted effect of over 55% in size
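Cell growth measured by CellTiter-Glo luminescence after a minimum 48 h, 37 C compound exposure with 20 nM CPT in Tdp1-knockout DT40 cells stably expressing hTDP1, seeded 400/well; qHTS titration format.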
* = called active by the depositor; ? = inconclusive; · = no result given; [ ] = another dose, or the depositor's remark. Unless noted, the call rests on the fitted dose curve; in most records, active means well fitted curve in the direction sought with a large enough effect; inconclusive means small, poorly fitted or top-dose-only effect, or another doubt; inactive means no such curve, though single readings can be large; an effect the other way counts as inactive or inconclusive. Unless noted, on the % scale 0 is the no-effect control and ±100 the full control effect.

SMILES	IL1B secr inh	LDHA inh	RORgamma inh	VP16 counter	DT40 TDP1 no CPT	TDP1 cell CPT
O=C(NC(c1ccccc1)c1ccc2ccccc2n1)C1CCN(Cc2ccc(Oc3ccccc3)cc2)CC1 (configuration not stated)	?	-4	·	·	?	?
O=C(NNc1cc(Cl)cc(Cl)c1)c1cccs1	-15	0	7%	1%	18µM*	?
O=C(NCc1ccccc1)C(c1ccccc1F)n1c(=O)c(-c2cc3ccccc3[nH]2)nc2ccccc21 (configuration not stated)	68	2	·	·	?	?
C=CCSc1nc2c(c(=O)[nH]c(=O)n2C)n1CCC	·	6	·	·	·	·
CC(NC(=O)C1CCCCC1)c1cccc(Br)c1 (configuration not stated)	·	10	·	·	·	·
COc1ncnc2c1ncn2CCCN1CCN(Cc2cccc3ccccc23)CC1	-4	-1	·	·	23µM*	?
O=C(C[C@H]1C/C=C\CC[C@@H](Cc2ccc(F)cc2)C(=O)OC[C@H]2CCCN2C1=O)N[C@H](CO)Cc1ccccc1	-6	1	·	·	21µM*	?
CC(Cn1cccn1)NC(=O)N1CCN(Cc2ccncc2)CC1 (configuration not stated)	·	-1	·	·	·	·
Cc1cc(=O)n2[nH]c(-c3ccc(Cl)cc3)cc2n1	4	1	?	?	21µM*	18µM*
O=C(Cc1cccs1)N(Cc1ccco1)C1(C(=O)NC2CCCCC2)CCCCC1	?	-4	-16%	-9%	18µM*	15µM*
COc1ccc(OC)c(C(C)NC(=S)NC2CCCCC2)c1 (configuration not stated)	-7	-8	4µM*	4µM*	?	?
Cc1cccn2c(=O)c3cc(C(=O)NC(C)(C)C)n(C)c3nc12	·	-1	·	·	18µM*	?
Cn1c(SCC(=O)Nc2cccc(F)c2)nc2c(c1=O)SCC2	8	-6	25%	-4%	18µM*	15µM*
COc1ccc(-c2cn(-c3ccc(C)cc3C)c(=S)[nH]2)cc1OC	17	-8	?	?	21µM*	?
CCOc1ccc(C2Sc3ccccc3NC3=C2C(=O)OC3)cc1 (configuration not stated)	0	0	21%	0%	?	?
CCCCCCc1ccc(N=Cc2ccc(OCC(C)CC)cc2O)cc1 (configuration not stated)	·	5	·	·	·	·
CCOC(=O)[C@H]1[C@H]2COc3ccc(Br)cc3[C@@H]2N2C(=O)CN(Cc3ccccc3)C(=O)[C@@]12C	-26	-1	·	·	26µM*	?
O=C(N/N=C/C=C\c1ccccc1[N+](=O)[O-])c1cccs1	-18	-1	14µM*	?	?	?
CONC(=O)CC(c1ccccc1)c1ccccc1	·	-21	·	·	·	·
CCOC(=O)N1CCN(C(=O)c2cc3occc3n2Cc2ccccc2Cl)CC1	·	1	·	·	·	·
C#CCOCCOCCOCCNc1nc(N2CCN(C(=O)CCCCCCCCCCNC(=O)Cn3cc(CCCCCN)nn3)CC2)nc(N2CCN(C(=O)CCCCCCCCCCNC(=O)Cn3cc(C[C@@H](C)O)nn3)CC2)n1	-77*	0	·	·	?	?
COC(=O)c1ccc(/C=C(\C#N)C(=O)NC(C)c2ccccc2)cc1 (configuration not stated)	-97*	-12	0.5µM*	4.5µM*	10µM*	9.2µM*
CCOC(=O)c1ccc(-n2c(CC)nc3ccccc3c2=O)cc1	·	·	3%	4%	·	·
C/C(CCc1oc2ccccc2c1-c1ccc(C)o1)=N\O	·	0	·	·	·	·
CN(C)S(=O)(=O)c1ccc2c(c1)N(CC(=O)Nc1ccc(OC(F)(F)F)cc1)C(=O)CS2	·	-14	·	·	?	16µM*
CCOC(=O)c1[nH]c2ccccc2c1NC(=O)C(C)N1CCC2(CC1)OCCO2 (configuration not stated)	·	-2	·	·	·	·
Cc1cc(=O)n2[nH]c(-c3ccsc3-n3c(C)ccc3C)cc2n1	-4	-2	28%	5%	?	?
COc1ccccc1CNS(=O)(=O)c1ccc(-c2cc(C(F)(F)F)on2)s1	·	6	·	·	21µM*	23µM*
CCC(C)[C@H](N)C(=O)N[C@H]1CCC2C3CC=C4C[C@@H](O)CC[C@]4(C)C3CC[C@@]21C (some centres not stated)	-111*	-3	·	·	?	?
